A short description of assay [1]: Drug repurposing screens with cells derived from glioblastoma tumor samples (AID 1345199). Note: nearly all actives have a fitted effect of over 40% in size. As to conditions: GBM patient neurospheres viability, ATP luminescence, 48 h. The procedure, abridged: (§1)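 Primary testing used CD133+ neurospheres from four GBM patients, seven concentrations, 48 h exposure and ATP-based viability; confirmation added three slower-growing patient lines.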

The test system of the next assay is astro (control astrocytes). The assay is described as above. As to conditions: viability, ATP luminescence, 48 h; series mostly up to 45.9 µM. The procedure, abridged:
as §1

Setting [2] is: at 45.9 µM (top of the series), tumour line B.
Setting [3] is: at 45.9 µM (top of the series), tumour line D.
[4] abbreviates: at 46 µM (top of the series), tumour line A.
[5] abbreviates: at 46.1 µM (top of the series), tumour line C.

Several values for one entry are separate records, joined by “and”; a condition that tells them apart may be missing. Equal values may be shown once. Results filed as inconclusive are left out. Values without a mark were called inactive. Activity calls are given as the source filed them. Calls come from the whole dose curve; as a rule, active = well fitted inhibition curve with a large enough effect; inconclusive = small, poorly fitted or top-dose-only effect; inactive = flat fitted curve, though single readings scatter.
% is set by controls: 0 for no effect and ±100 for the full control effect; potency is the fitted concentration of half-maximal effect.

Take `O[C@@H]([C@H](O)[C@H](O)CBr)[C@H](O)CBr`: the activity, negative = cell killing in assay [1] (setting [2]) was -6.4%; in assay [1] (setting [3]), -10.8%; in assay [1] (setting [4]), -25.7%; in assay [1] (setting [5]), 4.72%. Moreover, the Potency entry with astro is “inactive”.
As for `NC(=O)CC[C@@H]1NC(=O)[C@H](Cc2ccccc2)NC(=O)[C@H](Cc2ccc(O)cc2)NC(=O)[C@@H](N)CSSC[C@@H](C(=O)N2CCC[C@H]2C(=O)N[C@@H](CCCN=C(N)N)C(=O)NCC(N)=O)NC(=O)[C@H](CC(N)=O)NC1=O`, the activity, negative = cell killing in assay [1] (setting [2]) was -4.7% and -11.9%; in assay [1] (setting [3]), -8.98% and -1.09%; in assay [1] (setting [4]), -23.2%; in assay [1] (setting [5]), 9.23% and 16.1%. Besides, the Potency result with astro was “inactive”.
With `CCCCCCCCCCCC(=O)OCC(O)CO` (stereo not given), the activity, negative = cell killing is -6.19% in assay [1] (setting [2]), -1.8% in assay [1] (setting [3]), -27.7% in assay [1] (setting [4]) and -2.49% in assay [1] (setting [5]). Besides, in the assay on astro, the Potency result is “inactive”.
On to `O=C(O)c1ccc(NC(=O)[C@H](Cc2ccc(O)cc2)NC(=O)c2ccccc2)cc1`, for which the activity, negative = cell killing in assay [1] (setting [2]) is -3.63%; in assay [1] (setting [3]), -4.5%; in assay [1] (setting [4]), -23.1%; in assay [1] (setting [5]), -6.93%. Besides, the Potency result in the assay on astro is “inactive”.
For `CC(=O)Nc1c(I)c(C(=O)O)c(I)c(N(C)C(C)=O)c1I`, in that order: 6.39%, 5.92%, -22.3%, 7.24% and “inactive”.
Taken in the same sequence, the figures for `CC(O)[C@@H]1NC(=O)[C@H](Cc2ccccc2)NC(=O)[C@H](C(C)O)NC(=O)[C@H](CCCCN)NC(=O)[C@H](Cc2c[nH]c3ccccc23)NC(=O)[C@H](Cc2ccccc2)NC(=O)[C@H](Cc2ccccc2)NC(=O)[C@H](CC(N)=O)NC(=O)[C@H](CCCCN)NC(=O)[C@@H](NC(=O)CNC(=O)[C@H](C)N)CSSC[C@@H](C(=O)O)NC(=O)[C@H](CO)NC1=O` (stereo not given in full) were -13.9%, -20.3%, -21.3%, -3.11% and “inactive”.
With `CCN1C(=O)NC(c2ccccc2)C1=O` (stereo not given), the activity, negative = cell killing was -11.1% in assay [1] (at 20 µM (top of the series), tumour line C); -3.29% in assay [1] (at 21.2 µM (top of the series), tumour line B); -11.8% in assay [1] (at 21.2 µM (top of the series), tumour line D); -9.7% in assay [1] (at 21.3 µM (top of the series), tumour line A). Besides, the Potency entry in the assay with astro is “inactive”.
As for `CC[C@@H]1/C=C(\C)C[C@H](C)C[C@H](OC)[C@H]2O[C@@](O)(C(=O)C(=O)N3CCCC[C@H]3C(=O)O[C@H](/C(C)=C/[C@@H]3CC[C@@H](Cl)[C@H](OC)C3)[C@H](C)[C@@H](O)CC1=O)[C@H](C)C[C@@H]2OC`, the activity, negative = cell killing is -7.85% in assay [1] (setting [2]), -16.3% in assay [1] (setting [3]), -14.1% in assay [1] (setting [4]) and -18.5% in assay [1] (setting [5]). Besides, the Potency result in the assay on astro is “inactive”.
`CO/N=C(\C(=O)N[C@@H]1C(=O)N2C(C(=O)O)=C(CSc3nc(C)c(CC(=O)O)s3)CS[C@H]12)c1csc(N)n1`: the activity, negative = cell killing in assay [1] (setting [2]) was -4.93%; in assay [1] (setting [3]) it was 3.79%; in assay [1] (setting [4]) it was -22%; in assay [1] (setting [5]), -20.8%. For the same compound, the Potency entry with astro was “inactive”.
For `O=C(O)[C@@H]1C[C@H](CP(=O)(O)O)CCN1`, in that order: -4.93%, -11.9%, -21.2%, -14% and “inactive”.
For `CCCCCCCCCCCCCC(=O)OCC(COP(=O)([O-])OCC[N+](C)(C)C)OC(=O)CCCCCCCCCCCCC` (stereo not given), in that order: -7.07%, 3.06%, -21.5%, -13.4% and “inactive”.
For `C/C=C/C=C/C(=O)O`, in that order: 2.26%, -15.1%, -7.83%, -7.57% and “inactive”.
Turning to `C[C@]12CC[C@@H]3c4ccc(O)cc4CC[C@H]3[C@@H]1CC[C@@H]2OP(=O)(O)O`, the activity, negative = cell killing is -7.23% in assay [1] (setting [2]), -13% in assay [1] (setting [3]), -23.9% in assay [1] (setting [4]) and 22.6% in assay [1] (setting [5]). Further, in the assay with astro, the Potency result was “inactive”.
As to `COC(=O)[C@H]1[C@H]2C[C@@H]3c4[nH]c5cc(OC)ccc5c4CCN3C[C@H]2C[C@H](OC)[C@@H]1OC`, the results for the activity, negative = cell killing in assay [1] (setting [2]), in assay [1] (setting [3]) and in assay [1] (setting [5]) were -8.25%, -1.56% and -6.43%, respectively. Also, the Potency in assay [1] (tumour line A) is 11.2 µM (active). In addition, the Potency result in the assay with astro was “inactive”.
Consider `CNC(=O)c1c(I)c(C(=O)NCC(=O)Nc2c(I)c(C(=O)O)c(I)c(C(=O)NCCO)c2I)c(I)c(N(C)C(C)=O)c1I`, for which the activity, negative = cell killing in assay [1] (setting [2]) was -2.37%; in assay [1] (setting [3]), -21.2%; in assay [1] (setting [4]) it was -7.61%; in assay [1] (setting [5]), 3.32%. Also, the Potency entry in the assay with astro is “inactive”.
As to `CC(C)C[C@H](NC(=O)[C@@H](COC(C)(C)C)NC(=O)[C@H](Cc1ccc(O)cc1)NC(=O)[C@H](CO)NC(=O)[C@H](Cc1c[nH]c2ccccc12)NC(=O)[C@H](Cc1cnc[nH]1)NC(=O)[C@@H]1CCC(=O)N1)C(=O)N[C@@H](CCCN=C(N)N)C(=O)N1CCC[C@H]1C(=O)NNC(N)=O`, the activity, negative = cell killing was -16.4% and -7.35% in assay [1] (setting [2]); -27.1% and -14% in assay [1] (setting [3]); -28.3% and -17.4% in assay [1] (setting [4]); -8.14% and 8.02% in assay [1] (setting [5]). In addition, the Potency entry in the assay on astro was “inactive”.

The values above are taken from PubChem BioAssay (NCATS).
